Only some compounds are listed: those with a hit (about 1.3% of all), similar ones and a draw of the others.
rTrxR1 inhibitor: rat TrxR1 inhibition. O89049. recombinant rTrxR1, NADPH fluorescence consumption, selenite substrate. Potency, µM (series often up to 114 µM), inactives show at the highest dose activity change, negative = inhibition, actives largely listed as inhibitors. hit rate 1% among 390,000. AID 588453; further: nearly all actives have a fitted effect of over 65% in size
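Rat TrxR1 (90 nM in the dispensed reagent) was pre-reduced with 400 uM NADPH for 5 min at room temperature, then incubated with compound for 15 min. After 400 uM selenite was added, NADPH fluorescence (Ex 340/Em 450 nm) was followed for 8 min.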
Apoferritin bind: binds horse apoferritin like a general anesthetic | Potency, µM (titrated, usually from 77.5 µM), for inactives: at the highest dose activity change, negative = displacement, usual class: inhibitors | apoferritin/1-aminoanthracene competitive binding, fluorescence | AID 485281 | hit rate 0.074% among 350,000; further: nearly all actives have a fitted effect of over 20% in size
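10 uM apoferritin + 50% sat. 1-AMA, PBS; cpd 10 min RT; Ex380/Em535 endpoint; normalized to free probe vs complex; 4-param Hill fit; propofol titration as pos. ctrl.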
mIDH1 inhibitor: blocks human mutant IDH1 R132H enzyme; IDH1-R132H enzyme, NADPH consumption, diaphorase/resazurin fluorescence; O75874; hit rate 0.093% among 390,000; Potency, µM (doses to about 76.6 µM), inactives show top-dose activity change, negative = inhibition, most hits filed as inhibitors; AID 602179; further: nearly all actives have a fitted effect of over 65% in size
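IDH1-R132H (0.5 ug/mL dispensed) in pH 7.5 Tris buffer was preincubated 30 min with compound, then given a substrate mix of 0.016 mM NADPH and 2 mM alpha-KG for 80 min at room temperature; remaining NADPH was read by diaphorase/resazurin fluorescence.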
TrxR1 substrate: rat thioredoxin reductase 1 substrate activity; O89049; purified TrxR1 substrate turnover, NADPH consumption readout; Potency, µM (top dose mostly 114 µM), for inactives: at the highest dose activity change, negative = substrate turnover; hit rate 0.01% among 390,000; further: nearly all actives have a fitted effect of over 50% in size
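Rat TrxR1, dispensed at 90 nM, was prereduced with 400 uM NADPH (final) for 5 min at ~22 deg C, then incubated with compound 15 min before 400 uM selenite. A first-read NADPH fluorescence drop versus no-compound background flagged substrates.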
GALK inhibitor: galactokinase (human) inhibition; Potency, µM (top dose mostly 57.5 µM), for inactives: top-dose activity change, negative = inhibition, actives largely listed as inhibitors; P51570; Purified GALK, Kinase-Glo residual ATP luminescence; hit rate 0.007% among 270,000; AID 1868
Target sequence (P51570 whole entry, looked up): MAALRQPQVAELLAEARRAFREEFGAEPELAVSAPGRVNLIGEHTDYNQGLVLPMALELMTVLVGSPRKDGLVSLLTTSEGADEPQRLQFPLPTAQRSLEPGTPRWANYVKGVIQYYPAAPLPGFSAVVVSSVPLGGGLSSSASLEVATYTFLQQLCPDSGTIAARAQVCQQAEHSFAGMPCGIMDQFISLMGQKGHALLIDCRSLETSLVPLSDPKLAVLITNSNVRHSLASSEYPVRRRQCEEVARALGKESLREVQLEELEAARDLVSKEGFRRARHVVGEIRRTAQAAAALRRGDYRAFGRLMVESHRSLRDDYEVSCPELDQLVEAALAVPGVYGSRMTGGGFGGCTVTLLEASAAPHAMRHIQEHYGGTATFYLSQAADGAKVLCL
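ATP-depletion format; final 35 uM ATP, 100 uM D-galactose, 5 nM enzyme; pH 8.0 HEPES/Mg2+ buffer; 60 min RT; luminescence read 10 min after detection reagent.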
PKM2 activator: increases activity of human pyruvate kinase M2; hit rate 0.34% among 260,000; purified PKM2, Kinase-Glo ATP luminescence, activation; response scale: 0% is enzyme alone, no compound; Potency, µM (titrated, usually from 57.5 µM), for the others: at the highest dose activation, hits mostly activators; AID 1631; further: nearly all actives have a fitted effect of over 55% in size
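ATP formation by purified human PK-M2, quantified via coupled luciferase luminescence after 1 h at room temperature with 0.1 mM ADP and 0.5 mM PEP final.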
* = called active by the depositor; ? = inconclusive; . = no result given; [ ] = another dose, or the depositor's remark. The call rests on the fitted dose curve; in most records, active means well fitted curve in the direction sought with a large enough effect; inconclusive means small, poorly fitted or top-dose-only effect, or another doubt; inactive means no such curve, though single readings can be large; an effect the other way counts as inactive or inconclusive. On the % scale 0 is the no-effect control and ±100 the full control effect; potency means the concentration at half of the fitted maximal effect.

SMILES	rTrxR1 inhibitor	Apoferritin bind	mIDH1 inhibitor	TrxR1 substrate	GALK inhibitor	PKM2 activator
O=C1NC(=S)NC(=O)C1=Cc1ccc(OCC(=O)N2CCCC2)cc1	5.6µM*	-17%	21%	-3%	-7%	6%
COc1cc2c(cc1O)C(CCc1ccc(Cl)cc1)N(C)CC2 (stereo unspecified)	.	5%	.	.	.	1%
COc1cc(/C=C2\C(=O)NC(=O)N(c3ccccc3)C2=O)cc(OC)c1O	25µM*	-15%	-3%	-15%	-2%	5%
CCCCN1C(=O)/C(=C/c2ccc(N3CCCCCC3)cc2)C(=O)NC1=S	.	9%	.	.	-2%	3%
CC(C)c1ccc(N2C(=O)NC(=O)/C(=C/c3cnc(-c4ccccc4)nc3)C2=O)cc1	4µM*	55%	-5%	0%	-1%	1%
CCCCC/C=C\C/C=C\C/C=C\C/C=C\CCCC(=O)N(Cc1ccc(O)c(Cl)c1)Cc1ccc(O)c(Cl)c1	.	-19%	.	.	.	.
O=C1C(=O)c2ccccc2-c2ccccc21	10µM*	-16%	-16%	3.2µM*	3.2µM*	7%
CCOc1ccccc1Oc1coc2cc(OC(=O)N(C)C)ccc2c1=O	1%	-4%	2%	1%	2%	.
CN(N=O)c1cc(O)ccc1O	0.75µM*	.	.	3%[57.1 µM]	.	.
N#CC(C#N)=Cc1ccc(C=C(C#N)C#N)cc1	7.9µM*	-1%	1%	-5%	.	7%
COC(=O)[C@]1(C)CC[C@@]2(C)CC[C@@]3(C)C4=CC=C5C(=CC(=O)C(O)=C5C)[C@@]4(C)CC[C@@]3(C)C2C1 (stereo partly specified)	.	-24%	.	.	.	.
CCC(C)N1C(=O)/C(=C\c2ccc(N3CCCCCC3)cc2)C(=O)NC1=S (stereo unspecified)	8.9µM*	0%	-1%	5%[57.1 µM]	0%	-5%
CCOc1ccc(/C=C/c2nc(C#N)c(NCc3ccccc3)o2)cc1	9%	40%	.	5%	.	.
CN(C)C(CSC(N)=O)CSC(N)=O	.	3%	.	.	.	.
O=C(O)CC1OCC=C2CN3CCC45C6=CC(=O)C(=O)C([N+](=O)[O-])=C6NC4C1C2CC35 (stereo unspecified)	16µM*	-3%	17%	16µM*	10µM*	2%
COC(=O)[C@@H]1[C@@H](O)[C@@]2(O)c3c(OC)cc(OC)cc3O[C@@]2(c2ccc(OC)cc2)[C@H]1c1ccccc1	.	-8%[15.3 µM]	.	.	.	.
C=C1C(=O)[C@@]23C[C@H]4[C@@H]5[C@@]6(C)CCC[C@@]57[C@@H]2[C@@H](O)[C@@H]1C[C@H]3[C@H]7N4C6	22µM*	.	-12%	1%	.	.
Cc1ccc(-c2cc(-c3ccc(C)cc3)[n+](-c3ccc(C(=O)O)cc3)c(-c3ccc(C)cc3)c2)cc1	14%	.	5%	20%	.	.
COCOC1CCC2C3CCC4=CC(=O)CCC4=C3C=CC12C (stereo unspecified)	40µM*	.	11%	3%	.	.
Clc1c(Cl)c(Cl)c(Cl)c(Cl)c1Cl	.	0%	.	.	.	.
O=c1[nH]c(=O)n(Cc2ccco2)c(O)c1C=NCc1cccs1	-17%	-14%	-5%	8%	2%	28µM*
CN1C(=O)C(=Cc2ccccc2OCc2ccc(Cl)cc2)C(=O)N(C)C1=O	-25%[57.1 µM]	3%	-4%	3%[57.1 µM]	0%	1%
CCC(C)N1C(=O)/C(=C\c2cnc(N(C)C)nc2)C(=O)NC1=S (stereo unspecified)	14µM*	-11%	-2%	9%[57.1 µM]	-2%	0%
O=C1NC(=O)N(c2ccc(Cl)cc2)C(=O)/C1=C\c1ccc(Sc2nc3ccccc3[nH]2)o1	13µM*	-7%	-9%	8%[57.1 µM]	-4%	20%
Clc1ccc(COC(Cn2ccnc2)c2ccc(Cl)cc2Cl)cc1 (stereo unspecified)	?	-8%	?	8%	3%	-1%
